Screening results (PubChem BioAssay)
CCHF vOTU inh: CCHFV vOTU protease inhibition | Pep-AMC fluorescence | inhibition, % at 11.5 µM | actives 0.55% (n = 370,000); in the data active = inhibition above about 30%
RecA intein inh: Mtb RecA intein splicing inhibition; P9WHJ3; cell-free RecA intein splicing, fluorescence; inhibition, % (no concentration beside the values); actives 0.75% (n = 290,000); AID 2221; in the data active = inhibition above about 30%
Target sequence (P9WHJ3 whole entry, looked up): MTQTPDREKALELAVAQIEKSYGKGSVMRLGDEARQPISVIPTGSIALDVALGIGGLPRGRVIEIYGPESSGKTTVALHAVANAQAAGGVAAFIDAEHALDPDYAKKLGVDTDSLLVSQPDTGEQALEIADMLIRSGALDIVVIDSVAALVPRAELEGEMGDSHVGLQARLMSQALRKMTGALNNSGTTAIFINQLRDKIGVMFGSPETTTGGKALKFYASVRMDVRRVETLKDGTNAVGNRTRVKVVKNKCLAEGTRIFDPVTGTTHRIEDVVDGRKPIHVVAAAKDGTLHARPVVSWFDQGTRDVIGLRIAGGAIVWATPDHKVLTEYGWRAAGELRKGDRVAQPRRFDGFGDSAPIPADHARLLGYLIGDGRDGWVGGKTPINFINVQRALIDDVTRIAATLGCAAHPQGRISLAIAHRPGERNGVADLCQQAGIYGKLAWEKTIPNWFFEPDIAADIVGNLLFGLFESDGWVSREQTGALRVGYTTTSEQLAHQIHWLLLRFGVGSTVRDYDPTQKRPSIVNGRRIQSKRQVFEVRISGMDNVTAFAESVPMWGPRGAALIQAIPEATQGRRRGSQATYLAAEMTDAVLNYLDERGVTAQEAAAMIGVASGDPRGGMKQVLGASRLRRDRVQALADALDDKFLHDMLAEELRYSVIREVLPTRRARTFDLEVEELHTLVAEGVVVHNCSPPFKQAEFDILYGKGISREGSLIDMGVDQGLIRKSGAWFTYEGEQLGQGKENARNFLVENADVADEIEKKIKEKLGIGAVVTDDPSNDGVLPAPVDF
Mtb hypoxia inh: Mtb hypoxia fluorescent reporter inhibition; M. tuberculosis hypoxia-regulated fluorescent reporter, fluorescence; fluorescence inhibition, % (concentration not given with the values); actives 0.1% (n = 300,000); AID 1159583; in the data active = fluorescence inhibition mostly above about 23%, no sharp cut-off; inactive = mostly below about 17%
Sa RN4220 lethal: kills Staphylococcus aureus RN4220; inhibition, % (concentration not given with the values); actives 0.33% (n = 330,000); S. aureus RN4220 growth, OD600, 16 h; AID 1259311; in the data active = inhibition above about 85%
BJeLR lethal: BJeLR cell viability loss; BJeLR (HRASV12) viability, CellTiter-Glo ATP luminescence, 48 h; inhibition, % (test concentration not listed); actives 0.17% (n = 300,000); AID 1554; in the data active = inhibition above about 50%
Sa ugtP lethal: kills S. aureus RN4220 lacking UgtP. S. aureus RN4220 ugtP deletion, OD600 growth, 16 h. growth inhibition, % (concentration not given with the values). actives 0.54% (n = 330,000). AID 1259309; in the data active = growth inhibition above about 68%
Numbers stand for hits; n = inactive; x = no result shown. Only some compounds are listed: those with a hit (about 1.6% of all), similar ones and a draw of the others.

SMILES	CCHF vOTU inh	RecA intein inh	Mtb hypoxia inh	Sa RN4220 lethal	BJeLR lethal	Sa ugtP lethal
Brc1ccc(CN2CCC3C=CCc4cccc(c43)C2)cc1 (configuration not stated)	x	x	n	n	x	n
COC(=O)c1c(NS(=O)(=O)c2ccc3ccccc3c2)sc2c1CCCC2	n	n	n	87	n	n
C[C@@H]1O[C@@H](O[C@H]2[C@H](Oc3cc(O)c4c(c3)OC(c3ccc(O)cc3)CC4=O)O[C@H](CO)[C@@H](O)[C@@H]2O)[C@H](O)[C@H](O)[C@H]1O (some centres not stated)	n	n	x	x	n	x
O=C(NC1CCC(=O)N(CCSc2ccc(Br)cc2)CC1)OCc1ccccc1 (configuration not stated)	x	x	n	n	x	n
CN(C)S(=O)(=O)c1ccc(N2CCCC2)c(C(=O)NNC(=O)c2ccc(Br)cc2)c1	n	n	n	n	n	n
COc1cc(/C=C2/C(=N)N3C(=NC2=O)SN=C3S(C)(=O)=O)ccc1OC(=O)c1ccco1	n	n	n	n	n	n
C[C@]12C=CC(=O)C=C1CCC1C2C(O)C[C@@]2(C)C1CC[C@]2(O)C(=O)CO (some centres not stated)	x	x	n	n	x	n
COc1ccc(N2C(=O)C(Cl)=C(NCc3ccccc3)C2=O)cc1	n	35.7	x	n	n	n
CC1(C)Cc2ccccc2-c2nnc(SCC(=O)Nc3nc4ccccc4s3)n21	n	x	n	88	n	98
CN(C)CCCN(C(=O)c1ccc2c(c1)CCCC2)c1nc2ccc(Cl)cc2s1	n	n	38	n	n	n
CC(C)(C)c1ccc2c(c1)OC(C(=O)NN=Cc1ccc([N+](=O)[O-])o1)CO2 (configuration not stated)	x	x	n	100	x	100
N#CC1=C(N)Oc2cc(O)ccc2C1c1cccs1 (configuration not stated)	n	n	x	n	n	n
CC(NC(=O)c1nc[nH]c1C(=O)NC(CCCCNC(=O)OC(C)(C)C)C(=O)OC(C)(C)C)C(=O)OC(C)(C)C (configuration not stated)	x	x	n	n	x	n
O=C(Nc1ccc(Cl)cc1C(=O)O)c1ccc2c(c1)C(=O)N(Cc1ccco1)C2=O	n	n	n	n	n	100
Cc1ccc(C(=O)OCC(=O)Nc2ccccc2)cc1S(=O)(=O)N1CCCCC1	n	x	34.7	n	x	n
O=C1/C(=C/c2ccncc2)CCC/C1=C\c1ccncc1	n	n	x	n	68	n
CC[C@@]1(O)C(=O)OCc2c1cc1n(c2=O)Cc2cc3ccccc3nc2-1	x	n	x	x	91	x
CN(C)CCCN(C(=O)c1ccc([N+](=O)[O-])o1)c1nc2cc3c(cc2s1)OCO3	51	n	n	n	n	n
Cc1sc(NC(=O)C2CCCCC2C(=O)O)c(C(N)=O)c1-c1ccc(C(C)(C)C)cc1 (configuration not stated)	n	n	x	n	n	n
CCNc1ccc2noc3c2c1C(=O)c1ccccc1-3	n	n	n	n	n	n
C=CCNC(=O)c1cn(CC)c2cc(N3CCN(C(=O)c4ccco4)CC3)c(F)cc2c1=O	n	n	n	94	n	98
O=[N+]([O-])c1ccc2c(c1)C(=NO)c1ccccc1-2	x	x	n	n	x	97
O=C(C1=CC(c2ccc(C(F)(F)F)cc2)CC(OCc2ccc(CO)cc2)O1)N1CCN(Cc2ccccc2)CC1 (configuration not stated)	x	x	n	n	x	n
COC(=O)c1cc(S(=O)(=O)N2CCOCC2)c(Cl)cc1N1CCOCC1	n	x	n	n	n	n
O=C(CC(=O)NC1CCCCC1)NN=Cc1ccc(Cl)cc1	x	x	n	n	x	n
SMILES	CCHF vOTU inh	RecA intein inh	Mtb hypoxia inh	Sa RN4220 lethal	BJeLR lethal	Sa ugtP lethal
CCn1cc(C(=O)O)c(=O)c2cc(F)c(N3CCN(C(=S)NC(=O)c4ccc(OC)cc4)CC3)cc21	n	n	n	99	n	99
CN1CCN(NC(=O)Nc2cc(Cl)cc(Cl)c2)CC1	n	n	n	100.3	n	96.7
COc1ccc(-c2n(CC(=O)OC3CC(C)CCC3C(C)C)c3ccccc3[n+]2C)cc1 (configuration not stated)	n	n	x	101	n	101
CC(C)(C)n1nnnc1C(c1cccs1)N(Cc1cccnc1)Cc1ccccc1Cl (configuration not stated)	n	34.9	n	n	n	n
COC(=O)c1c(NC(=S)NNS(=O)(=O)c2ccc(OC)cc2OC)sc2c1CCCCCC2	n	n	n	n	n	92
COCCn1c(SCC(=O)Nc2ccccc2C(F)(F)F)nc2ccccc2c1=O	n	n	n	n	n	n
Cc1cc(C=C2NC(=O)NC2=O)c(C)n1-c1sc2c(c1C#N)CCCC2	x	x	n	n	x	n
O=C(NC1CCC(=O)N(C(CSc2ccc(Br)cc2)Cc2ccccc2)CC1)OCc1ccccc1 (configuration not stated)	x	x	n	n	x	n
Cc1ccc2nc(N/N=C\c3ccc([N+](=O)[O-])o3)nc(-c3ccccc3)c2c1	n	42	x	x	n	x
O=C(Nc1cccc(Cl)c1N1CCCC1)c1cc2ccccc2o1	n	n	x	n	n	88.7
COC1OC2O[C@@]3(C)CCC4C(C)CCC(C1C)[C@@]24OO3 (some centres not stated)	x	x	89.6	n	x	n
Nc1nc(NCCOCCO)nc(N2CCCCCC2)c1[N+](=O)[O-]	n	n	n	n	n	94
O=C(CCCN1C(=O)/C(=C\c2cccs2)SC1=S)Nc1ccc(O)cc1C(=O)O	n	31.6	n	n	n	n
CCC(C)C1CNCCN1CCc1cc(C(F)(F)F)cc(C(F)(F)F)c1 (configuration not stated)	x	x	n	n	x	n
COCCNC(=O)[C@@]1(Cc2ccccc2)C=CC(C)N1C(C)=O (some centres not stated)	x	x	n	n	x	n
COC(=O)C1=C(c2ccc(OC(F)(F)F)cc2)CC2CCC1N2C(=O)NC1Cc2ccccc2C1 (configuration not stated)	x	x	n	n	x	n
CCN(CC)c1ccc(NC2=C(Cl)C(=O)c3ccccc3C2=O)cc1	x	x	n	n	x	n
O=C(Nc1ccccc1)ON=C1c2ccccc2-c2ccccc21	n	n	n	n	n	n
COc1ccc(-c2noc(-c3ccccc3-c3ccccc3)n2)cc1	n	n	n	n	n	88
COC(=O)C1=C(c2cccc(OCc3ccccc3)c2)CC2CCC1N2C(=O)NCCCc1ccccc1 (configuration not stated)	x	x	n	n	x	n
C=C1CSc2nc(=O)c3c4c(sc3n21)CCC4	n	x	43	n	n	n
